PAFAH2 inh: inhibitors of human PAFAH2 | hit rate 0.99% among 340,000 | inhibition, % at 3.39 µM | Q99487 | AID 492956 | recombinant PAFAH2, FP-rhodamine activity probe, fluorescence polarization;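 active means inhibition above the mean over all tested compounds plus 3 SD, cut at about 30% in these data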;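 further: inhibitors block probe labeling of enzyme so polarization drops; 0% = enzyme with DMSO and 100% = wells lacking PAFAH2 protein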
PAFAH1B2 FP inh: PAFAH1B2 (human) inhibition; recombinant PAFAH1B2, FP-rhodamine activity probe, fluorescence polarization; inhibition, % at 3.39 µM; hit rate 1.2% among 340,000; AID 492953;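 active means inhibition above the mean of all tested compounds plus 3 SD, cut at about 24% in these data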;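 further: 0% = enzyme with DMSO and 100% = wells lacking PAFAH1B2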
Target sequence (P68402 whole entry, looked up): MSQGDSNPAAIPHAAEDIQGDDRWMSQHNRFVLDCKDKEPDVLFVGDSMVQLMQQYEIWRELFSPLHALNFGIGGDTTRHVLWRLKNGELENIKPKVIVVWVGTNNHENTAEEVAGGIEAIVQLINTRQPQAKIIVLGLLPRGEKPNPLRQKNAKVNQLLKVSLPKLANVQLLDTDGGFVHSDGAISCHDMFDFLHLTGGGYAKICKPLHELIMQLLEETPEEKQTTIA
pPAFAH FP inh: inhibitors of human plasma PAF acetylhydrolase (pPAFAH) | Q13093 | hit rate 1.5% among 330,000 | recombinant pPAFAH, FP-rhodamine probe fluorescence polarization | AID 463082 | inhibition, % at 3.39 µM;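 active means inhibition above the mean inhibition across the screen plus 3 SD, cut at about 25% in these data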;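 further: inhibitors block binding of the rhodamine activity-based probe so polarization drops; 0% = enzyme with DMSO and 100% = wells lacking pPAFAH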
Fam108B counter: Fam108B inhibition, counter-screen for RBBP9 inhibitors | recombinant Fam108B, FP-Rh probe fluorescence polarization | inhibition, % at 9.51 µM | hit rate 0.33% among 300,000 | AID 1947;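 active means inhibition above the screen mean inhibition plus 3 SD, computed separately per campaign, cut at about 18% in these data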;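 further: inhibitors lower polarization as less probe binds the enzyme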
PAFAH1B3 inh: inhibitors of human PAFAH1B3; recombinant PAFAH1B3, FP-rhodamine probe, fluorescence polarization; Q15102; hit rate 0.28% among 340,000; AID 492972; inhibition, % at 3.39 µM;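 active means inhibition above the screen-wide average of all tested compounds plus 3 SD, cut at about 25% in these data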;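 further: 0% = enzyme with DMSO only and 100% = wells lacking PAFAH1B3 protein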
Target sequence (Q15102 whole entry, looked up): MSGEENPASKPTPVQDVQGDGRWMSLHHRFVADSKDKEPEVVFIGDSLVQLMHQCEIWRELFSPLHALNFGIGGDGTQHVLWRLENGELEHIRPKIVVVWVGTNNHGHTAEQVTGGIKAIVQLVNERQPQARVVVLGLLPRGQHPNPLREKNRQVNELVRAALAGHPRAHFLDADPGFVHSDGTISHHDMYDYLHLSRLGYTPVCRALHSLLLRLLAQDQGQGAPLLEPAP
PME-1 primary: blocks human protein phosphatase methylesterase 1. Q9Y570. recombinant PME-1, FP-Rh probe fluorescence polarization. inhibition, % at 5.9 µM. hit rate 0.53% among 320,000;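 active means inhibition above the campaign mean of all compounds plus 3 SD, cut at about 26% in these data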;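 further: competitive labeling of PME-1 active site by serine hydrolase directed probe; 0% = PME-1 with DMSO and 100% = wells lacking PME-1 enzyme; inhibitors block probe labeling so polarization falls and inhibition rises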
* marks the source's active call; other numbers are inactive results. Only some compounds are listed: those with a hit (about 2.8% of all), similar ones and a draw of the others.

For COc1ccc(C(=O)NNC(=O)c2ccc3ccccc3n2)cc1 the results were PAFAH2 inh 3, PAFAH1B2 FP inh -7, pPAFAH FP inh 4, PAFAH1B3 inh 13 and PME-1 primary -1.
Screening COc1ccc(NC(=O)COC(=O)CC2CCCC2)cc1Cl returned PAFAH2 inh 43*, PAFAH1B2 FP inh -4, pPAFAH FP inh 27*, Fam108B counter -1, PAFAH1B3 inh 9 and PME-1 primary 10.
Cc1nc(-c2ccc(F)cc2)c(CC(=O)N(C)CC(=O)Nc2ccc(Br)cc2C)s1 was read as PAFAH2 inh 5, PAFAH1B2 FP inh -2, pPAFAH FP inh -1, Fam108B counter 2, PAFAH1B3 inh -3 and PME-1 primary -6.
`O=C(NCc1cccc(C(F)(F)F)c1)C1CC2Cn3c(nc4ccccc43)C2N1Cc1ccccc1` (centres undefined) gave PAFAH2 inh -2, PAFAH1B2 FP inh 4, pPAFAH FP inh -5, Fam108B counter 0, PAFAH1B3 inh 14 and PME-1 primary 4.
O=S1(=O)CC(O)C(N2CCCCC2)C1 (centres undefined) was read as PAFAH2 inh -3, PAFAH1B2 FP inh -2, pPAFAH FP inh -2, Fam108B counter -4, PAFAH1B3 inh -8 and PME-1 primary -5.
COc1ccc(NS(=O)(=O)c2cccc(C(=O)NNC(=O)c3ccccc3O)c2)cc1 was read as PAFAH2 inh 4, PAFAH1B2 FP inh 1, pPAFAH FP inh 15, Fam108B counter 1, PAFAH1B3 inh 9 and PME-1 primary -4.
COc1ccccc1NC(=O)COC(=O)c1cc(C)oc1C was read as PAFAH2 inh 6, PAFAH1B2 FP inh 1, pPAFAH FP inh 1 and PAFAH1B3 inh 2.
For COC(=O)c1sc(-c2ccc(Cl)cc2)cc1NC(=O)/C=C/C(=O)O the results were PAFAH2 inh -2, PAFAH1B2 FP inh 27*, pPAFAH FP inh 3, Fam108B counter -11, PAFAH1B3 inh 5 and PME-1 primary -4.
`O=C(COC(=O)Cc1ccsc1)Nc1ccc(F)cc1Cl` gave PAFAH2 inh -4, PAFAH1B2 FP inh -2, pPAFAH FP inh 29*, PAFAH1B3 inh 4 and PME-1 primary -3.
Screening Cc1cc(C(=O)NCC(=O)Nc2c(C)cccc2C)c(C)o1 returned PAFAH2 inh -3, PAFAH1B2 FP inh 1, pPAFAH FP inh 2, Fam108B counter -1, PAFAH1B3 inh -6 and PME-1 primary -3.
NC(=O)c1ncn([C@@H]2O[C@H](CNCc3cc(Cl)ccc3OCc3ccc(Cl)cc3)[C@@H](O)[C@H]2O)n1 was read as PAFAH2 inh 13, PAFAH1B2 FP inh 28* and PAFAH1B3 inh 4.
`O=C(COc1ccccc1[N+](=O)[O-])OCC(=O)c1ccc(Br)s1` gave PAFAH2 inh 13, PAFAH1B2 FP inh 2, pPAFAH FP inh 26* and PAFAH1B3 inh 1.
CN1CCC(=O)N(CCSc2ccc(Br)cc2)CC1 was read as PAFAH2 inh 12, PAFAH1B2 FP inh 26*, pPAFAH FP inh 8, Fam108B counter -2, PAFAH1B3 inh 11 and PME-1 primary 0.
`O=C(Nc1cc(S(=O)(=O)Nc2ccc(Cl)cc2)ccc1O)c1ccc(S(=O)(=O)N2CCCCCC2)cc1` gave PAFAH2 inh -11, PAFAH1B2 FP inh -6, pPAFAH FP inh 30*, Fam108B counter -8, PAFAH1B3 inh -5 and PME-1 primary -13.
NS(=O)(=O)c1ccc(N=Nc2ccc(O)c3ncccc23)cc1 was read as PAFAH2 inh 7, PAFAH1B2 FP inh 0, pPAFAH FP inh 27*, Fam108B counter 6, PAFAH1B3 inh 6 and PME-1 primary 6.
CCCc1ccc(Oc2cc(Cl)nc(N)n2)cc1 was read as PAFAH2 inh 11, PAFAH1B2 FP inh 6, pPAFAH FP inh 26*, Fam108B counter 1, PAFAH1B3 inh 10 and PME-1 primary 2.
CN1CCC(=O)N([C@H](CSc2ccc(Br)cc2)Cc2ccccc2)CC1 was read as PAFAH2 inh 1, PAFAH1B2 FP inh 10, pPAFAH FP inh 8, Fam108B counter 3, PAFAH1B3 inh 4 and PME-1 primary 2.
COc1ccc(NS(=O)(=O)c2cccc(C(=O)NNC(=O)c3cccn3C)c2)cc1 was read as PAFAH2 inh 1, PAFAH1B2 FP inh 5, pPAFAH FP inh 34*, Fam108B counter 1, PAFAH1B3 inh 6 and PME-1 primary 4.

Bioassay records: PubChem BioAssay, The Scripps Research Institute Molecular Screening Center
